# Reference: PMC11062922 (Nature Chemical Biology, 2023)
# Like-named read-outs stand apart in the source and are kept apart here.
# How the values were obtained:
# CDK16 = system: CDK16; set-up: species or system human, MV4-11 + K-562 + COLO205 + SK-N-BE2 + OVCAR-8; details: read-out: apparent Kd; compound concentrations: 100 nM and 1000 nM (sheet 'Samples'), CATDS: 3.1157097879833801E-2; n = 1
# CDK2 = system: CDK2; set-up: species or system human, MV4-11 + K-562 + COLO205 + SK-N-BE2 + OVCAR-8; details: read-out: apparent Kd; compound concentrations: 100 nM and 1000 nM (sheet 'Samples'), CATDS: 3.2251458753321499E-2; n = 1
# CDK4 = system: CDK4; set-up: species or system human, MV4-11 + K-562 + COLO205 + SK-N-BE2 + OVCAR-8; details: read-out: apparent Kd; compound concentrations: 100 nM and 1000 nM (sheet 'Samples'), CATDS: 3.5176707262462401E-2; n = 1
# CDK9 = system: CDK9; set-up: species or system human, MV4-11 + K-562 + COLO205 + SK-N-BE2 + OVCAR-8; details: read-out: apparent Kd; compound concentrations: 100 nM and 1000 nM (sheet 'Samples'), CATDS: 6.6122234274616706E-2; n = 1
# CDKL5 = system: CDKL5; set-up: species or system human, MV4-11 + K-562 + COLO205 + SK-N-BE2 + OVCAR-8; details: read-out: apparent Kd; compound concentrations: 100 nM and 1000 nM (sheet 'Samples'), CATDS: 0.306088725314409; n = 1
# CLK1 = system: CLK1; set-up: species or system human, MV4-11 + K-562 + COLO205 + SK-N-BE2 + OVCAR-8; details: read-out: apparent Kd; compound concentrations: 100 nM and 1000 nM (sheet 'Samples'), CATDS: 0.131869322388253; n = 1
# CLK4 = system: CLK4; set-up: species or system human, MV4-11 + K-562 + COLO205 + SK-N-BE2 + OVCAR-8; details: read-out: apparent Kd; compound concentrations: 100 nM and 1000 nM (sheet 'Samples'), CATDS: 7.3732839889054297E-2; n = 1
# CSNK1D = system: CSNK1D; set-up: species or system human, MV4-11 + K-562 + COLO205 + SK-N-BE2 + OVCAR-8; details: read-out: apparent Kd, compound concentrations: 100 nM and 1000 nM (sheet 'Samples'), n = 1
# CSNK1E = system: CSNK1E; set-up: species or system human, MV4-11 + K-562 + COLO205 + SK-N-BE2 + OVCAR-8; details: read-out: apparent Kd, compound concentrations: 100 nM and 1000 nM (sheet 'Samples'), n = 1
# DYRK1A = system: DYRK1A; set-up: species or system human, MV4-11 + K-562 + COLO205 + SK-N-BE2 + OVCAR-8; details: read-out: apparent Kd; compound concentrations: 100 nM and 1000 nM (sheet 'Samples'), CATDS: 4.1731549571109597E-2; n = 1
# FLT3 = system: FLT3; set-up: species or system human, MV4-11 + K-562 + COLO205 + SK-N-BE2 + OVCAR-8; details: read-out: apparent Kd; compound concentrations: 100 nM and 1000 nM (sheet 'Samples'), CATDS: 6.99540125282513E-2; n = 1
# GSK3A = system: GSK3A; set-up: species or system human, MV4-11 + K-562 + COLO205 + SK-N-BE2 + OVCAR-8; details: read-out: apparent Kd; compound concentrations: 100 nM and 1000 nM (sheet 'Samples'), CATDS: 0.103253823443788; n = 1
# GSK3B = system: GSK3B; set-up: species or system human, MV4-11 + K-562 + COLO205 + SK-N-BE2 + OVCAR-8; details: read-out: apparent Kd; compound concentrations: 100 nM and 1000 nM (sheet 'Samples'), CATDS: 9.7411606637186801E-2; n = 1
# ICK = system: ICK; set-up: species or system human, MV4-11 + K-562 + COLO205 + SK-N-BE2 + OVCAR-8; details: read-out: apparent Kd; compound concentrations: 100 nM and 1000 nM (sheet 'Samples'), CATDS: 8.4231126757800603E-2; n = 1
# NEK9 = system: NEK9; set-up: species or system human, MV4-11 + K-562 + COLO205 + SK-N-BE2 + OVCAR-8; details: read-out: apparent Kd; compound concentrations: 100 nM and 1000 nM (sheet 'Samples'), CATDS: 3.4709334986352897E-2; n = 1
# NNT = system: NNT; set-up: species or system human, MV4-11 + K-562 + COLO205 + SK-N-BE2 + OVCAR-8; details: read-out: apparent Kd; compound concentrations: 100 nM and 1000 nM (sheet 'Samples'), CATDS: 3.3051747730414797E-2; n = 1
# NUAK1 = system: NUAK1; set-up: species or system human, MV4-11 + K-562 + COLO205 + SK-N-BE2 + OVCAR-8; details: read-out: apparent Kd; compound concentrations: 100 nM and 1000 nM (sheet 'Samples'), CATDS: 4.2227707983222298E-2; n = 1
# Q6ZSR9 = Q6ZSR9 (human, UniProt Q6ZSR9); set-up: species or system MV4-11 + K-562 + COLO205 + SK-N-BE2 + OVCAR-8; details: read-out: apparent Kd; compound concentrations: 100 nM and 1000 nM (sheet 'Samples'), CATDS: 7.3176607259513596E-2; n = 1
# Sequence of Q6ZSR9 (Q6ZSR9 whole entry, looked up): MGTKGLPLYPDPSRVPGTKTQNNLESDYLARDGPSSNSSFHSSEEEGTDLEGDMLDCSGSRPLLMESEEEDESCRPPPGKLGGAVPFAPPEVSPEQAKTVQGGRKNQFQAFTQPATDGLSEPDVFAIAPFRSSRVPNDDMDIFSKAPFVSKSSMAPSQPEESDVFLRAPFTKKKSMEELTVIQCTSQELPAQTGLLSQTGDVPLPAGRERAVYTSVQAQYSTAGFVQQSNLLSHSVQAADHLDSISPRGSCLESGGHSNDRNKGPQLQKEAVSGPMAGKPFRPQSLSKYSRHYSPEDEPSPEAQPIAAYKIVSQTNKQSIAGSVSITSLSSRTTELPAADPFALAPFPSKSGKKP
# RIOK2 = system: RIOK2; set-up: species or system human, MV4-11 + K-562 + COLO205 + SK-N-BE2 + OVCAR-8; details: read-out: apparent Kd; compound concentrations: 100 nM and 1000 nM (sheet 'Samples'), CATDS: 3.29501520790835E-2; n = 1
# TGFBR2 = system: TGFBR2; set-up: species or system human, MV4-11 + K-562 + COLO205 + SK-N-BE2 + OVCAR-8; details: read-out: apparent Kd; compound concentrations: 100 nM and 1000 nM (sheet 'Samples'), CATDS: 8.2747157817186001E-2; n = 1
# CDC42 = system: CDC42; set-up: species or system human, MV4-11 + K-562 + COLO205 + SK-N-BE2 + OVCAR-8; details: read-out: apparent Kd; compound concentrations: 100 nM and 1000 nM (sheet 'Samples'), CATDS: 8.3198711436125394E-2; n = 1
# CSNK1A1 = system: CSNK1A1; set-up: species or system human, MV4-11 + K-562 + COLO205 + SK-N-BE2 + OVCAR-8; details: read-out: apparent Kd; compound concentrations: 100 nM and 1000 nM (sheet 'Samples'), CATDS: 8.7123517988238197E-2; n = 1
# MAPK10 = system: MAPK10; set-up: species or system human, MV4-11 + K-562 + COLO205 + SK-N-BE2 + OVCAR-8; details: read-out: apparent Kd; compound concentrations: 100 nM and 1000 nM (sheet 'Samples'), CATDS: 0.11305020597261101; n = 1
# MAPK14 = system: MAPK14; set-up: species or system human, MV4-11 + K-562 + COLO205 + SK-N-BE2 + OVCAR-8; details: read-out: apparent Kd; compound concentrations: 100 nM and 1000 nM (sheet 'Samples'), CATDS: 9.3591045937798004E-2; n = 1
# MAPK9 = system: MAPK9; set-up: species or system human, MV4-11 + K-562 + COLO205 + SK-N-BE2 + OVCAR-8; details: read-out: apparent Kd; compound concentrations: 100 nM and 1000 nM (sheet 'Samples'), CATDS: 8.8395799729483998E-2; n = 1
# MAPKAPK2 = system: MAPKAPK2; set-up: species or system human, MV4-11 + K-562 + COLO205 + SK-N-BE2 + OVCAR-8; details: read-out: apparent Kd; compound concentrations: 100 nM and 1000 nM (sheet 'Samples'), CATDS: 0.13823017842708299; n = 1
# RIPK2 = system: RIPK2; set-up: species or system human, MV4-11 + K-562 + COLO205 + SK-N-BE2 + OVCAR-8; details: read-out: apparent Kd; compound concentrations: 100 nM and 1000 nM (sheet 'Samples'), CATDS: 9.29117270749487E-2; n = 1
compound,measurement,setting,value
COc1cccc(Nc2nccc(-c3cnn4ncccc34)n2)c1 [GW810576X],potency estimated from few doses,CDK16,2230 nM
same,potency estimated from few doses,CDK2,1800 nM
same,potency estimated from few doses,CDK4,1130 nM
same,potency estimated from few doses,CDK9,119 nM
same,potency estimated from few doses,CDKL5,8.45 nM
same,potency estimated from few doses,CLK1,29.2 nM
same,potency estimated from few doses,CLK4,90.9 nM
same,potency estimated from few doses,CSNK1D; CATDS: 3.5838047250471398E-2,1030 nM
same,potency estimated from few doses,CSNK1E; CATDS: 3.1149336029707601E-2,2230 nM
same,potency estimated from few doses,DYRK1A,529 nM
same,potency estimated from few doses,FLT3,103 nM
same,potency estimated from few doses,GSK3A,45 nM
same,potency estimated from few doses,GSK3B,50.3 nM
same,potency estimated from few doses,ICK,67.5 nM
same,potency estimated from few doses,NEK9,1210 nM
same,potency estimated from few doses,NNT,1570 nM
same,potency estimated from few doses,NUAK1,505 nM
same,potency estimated from few doses,Q6ZSR9,92.6 nM
same,potency estimated from few doses,RIOK2,1590 nM
same,potency estimated from few doses,TGFBR2,70.2 nM
Fc1ccc(-c2nc3n(c2-c2ccncc2)CCS3)cc1 [GI98581X],potency estimated from few doses,CDC42,1530 nM
same,potency estimated from few doses,CSNK1A1,1320 nM
same,potency estimated from few doses,CSNK1D; CATDS: 0.37273157205877999,87.9 nM
same,potency estimated from few doses,CSNK1E; CATDS: 0.16724223379061501,304 nM
same,potency estimated from few doses,MAPK10,666 nM
same,potency estimated from few doses,MAPK14,1070 nM
same,potency estimated from few doses,MAPK9,1260 nM
same,potency estimated from few doses,MAPKAPK2,435 nM
same,potency estimated from few doses,RIPK2,1090 nM
